Assay results published in PubChem BioAssay (NCATS).
Where “and” joins values, the source holds several entries; their conditions need not be identical. Equal entries are not always repeated. Records with an inconclusive call do not appear. Calls of active or inactive are those of the source. Unless noted, the call rests on the fitted dose curve; in most records, active means well fitted curve in the direction sought with a large enough effect; inconclusive means small, poorly fitted or top-dose-only effect, or another doubt; inactive means no such curve, though single readings can be large; an effect the other way counts as inactive or inconclusive.

What was measured:
[1] = target: Cellular tumor antigen p53 (Homo sapiens) (UniProt P04637); assay: Primary qHTS for small molecule compounds that upregulate eGFP-tagged delta133p53alpha (in N-terminal) cells. (AID 2060322); details: NCI-H358 eGFP-delta133p53alpha fluorescence, 24 h; activation: hits give high values;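 further: series mostly up to about 56 µM; 0% = DMSO vehicle and 100% = reference activator; nearly all actives have a fitted effect of over 75% in size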
Sequence of Cellular tumor antigen p53 (Homo sapiens) (P04637 whole entry, looked up): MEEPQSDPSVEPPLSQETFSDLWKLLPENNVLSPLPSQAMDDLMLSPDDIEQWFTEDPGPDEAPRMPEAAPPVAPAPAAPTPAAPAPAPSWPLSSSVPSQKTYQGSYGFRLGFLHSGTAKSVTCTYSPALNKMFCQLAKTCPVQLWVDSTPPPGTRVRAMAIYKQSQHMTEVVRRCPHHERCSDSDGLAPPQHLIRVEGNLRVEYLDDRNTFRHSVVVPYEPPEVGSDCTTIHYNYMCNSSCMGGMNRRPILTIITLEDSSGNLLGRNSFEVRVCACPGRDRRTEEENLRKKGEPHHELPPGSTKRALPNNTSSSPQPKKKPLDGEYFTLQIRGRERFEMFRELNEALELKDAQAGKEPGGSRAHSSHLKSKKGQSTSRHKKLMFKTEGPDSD
Method in brief: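 NCI-H358 cells pre-induced 24 h with 10 ng/ml doxycycline to express N-terminal eGFP-delta133p53alpha, then dosed 24 h at 37C without doxycycline; fixed, Hoechst-stained, GFP intensity by laser scanning cytometry, normalized to DMSO (0%) and 57.5 uM 5-azacytidine (100%).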

[2] = target: Cellular tumor antigen p53 (Homo sapiens) (UniProt P04637); assay: Primary qHTS for small molecule compounds that upregulate eGFP-tagged delta133p53alpha (in C-terminal) cells. (AID 2060324);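 further: 0% = DMSO wells and 100% = 57.5 µM 5-azacytidine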
Method in brief: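 NCI-H358 cells pre-induced 24 h with 100 ng/ml doxycycline to express delta133p53alpha-eGFP, then dosed in doxycycline-free medium for 24 h at 37C. Fixed, Hoechst-stained; GFP intensity by laser scanning cytometry, normalized to DMSO wells.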

[3] = target: Aldehyde dehydrogenase, mitochondrial (Homo sapiens) (UniProt P05091); assay: qHTS for Inhibitors of the Aldehyde Dehydrogenase Family (ALDH2) Validation screens (AID 2061302; active means well fitted inhibition curve with a large enough effect; title and protocol of this record describe different tests;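 further: plate controls were DMSO vehicle for no effect and maximal DPI positive control response for full effect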)
[4] = target: Retinaldehyde dehydrogenase 3 (Homo sapiens) (UniProt P47895); assay: qHTS for Inhibitors of the Aldehyde Dehydrogenase Family (ALDH1A3) Validation screen (AID 2061312); further: on the % scale 0 is the no-effect control and ±100 the full control effect; nearly all actives have a fitted effect of over 45% in size

CC(C)Oc1cccnc1N(C)C1CCN(Cc2ccccc2)CC1
inactive: activation [1] -4.1% | Potency [2] | Potency [3] | Potency [4]

CCCN1CCC[C@H](c2cccc(O)c2)C1
inactive: activation [1] 4.78% | Potency [2] | Potency [3] | Potency [4]

NC(CCP(=O)(O)O)C(=O)O (stereo unspecified)
inactive: activation [1] -26.8% | Potency [2] | Potency [3] | Potency [4]

CC12NC(Cc3ccccc31)c1ccccc12 (stereo unspecified)
inactive: activation [1] 6.02% | Potency [2] | Potency [3] | Potency [4]

CCCN1CCC[C@@H]2Cc3[nH]ncc3C[C@H]21
inactive: activation [1] -5.86% and -11.2% and 2.09% | Potency [2] | Potency [3] | Potency [4]

N[C@@]1(C(=O)O)CC[C@@H](C(=O)O)C1
inactive: activation [1] 21.8% | Potency [2] | Potency [3] | Potency [4]

Nc1ccncc1
inactive: activation [1] -16.4% and 3.84% | Potency [2] | Potency [3] | Potency [4]

CCCN(CCC)C1CCc2cccc(O)c2C1 (stereo unspecified)
inactive: activation [1] 29.8% | Potency [2] | Potency [3] | Potency [4]

CS(=N)(=O)CC[C@H](N)C(=O)O (stereo partly specified)
inactive: activation [1] -13.1% | Potency [2] | Potency [3] | Potency [4]

CCCN(CCC)C1CCc2ccc(O)cc2C1 (stereo unspecified)
inactive: activation [1] -10.8% | Potency [2] | Potency [3] | Potency [4]

NCC(O)c1ccc(O)cc1 (stereo unspecified)
inactive: activation [1] -4.18% and -26.8% | Potency [2] | Potency [3] | Potency [4]

Cc1sc2ccccc2c1CC1=NCCN1
inactive: activation [1] -35.5% | Potency [2] | Potency [3] | Potency [4]

C[C@]12CCC3C(CC[C@H]4C[C@H](O)CC[C@]34C)C1CC[C@@H]2C(=O)CO (stereo partly specified)
inactive: activation [1] -8.4% | Potency [2] | Potency [3] | Potency [4]

NCC(O)c1cc(O)c(O)cc1F (stereo unspecified)
inactive: activation [1] -23.1% | Potency [2] | Potency [3] | Potency [4]

NCC(CP(=O)(O)O)c1ccc(Cl)cc1 (stereo unspecified)
inactive: activation [1] -1.72% | Potency [2] | Potency [3] | Potency [4]

CC(C)NC(C)Cc1ccc(I)cc1 (stereo unspecified)
inactive: activation [1] -3.39% | Potency [2] | Potency [3] | Potency [4]

C[C@H](Cc1ccc2c(c1)OC(C(=O)O)(C(=O)O)O2)NC[C@H](O)c1cccc(Cl)c1
inactive: activation [1] -6.85% | Potency [2] | Potency [3] | Potency [4]

CC(N)Cc1c[nH]c2ccc(O)cc12 (stereo unspecified)
inactive: activation [1] -0.781% | Potency [2] | Potency [3] | Potency [4]

c1ccc(C2(c3ccccc3)CC2C2=NCCN2)cc1 (stereo unspecified)
inactive: activation [1] -13.2% | Potency [2] | Potency [3] | Potency [4]

CC(=O)[C@H]1CC[C@H]2[C@@H]3CC[C@H]4C[C@H](O)CC[C@]4(C)[C@H]3C(=O)C[C@]12C
inactive: activation [1] -36.8% and -33% | Potency [2] | Potency [3] | Potency [4]

CC(=O)[C@H]1CCC2C3CC[C@H]4C[C@H](O)CC[C@]4(C)C3CC[C@@]21C (stereo partly specified)
inactive: activation [1] -16.4% | Potency [2] | Potency [3] | Potency [4]

C[N+]1(C)CCc2cc3c(cc2[C@H]1[C@@H]1OC(=O)c2c1ccc1c2OCO1)OCO3
inactive: activation [1] -3.8% | Potency [2] | Potency [3] | Potency [4]

CC(N)Cc1c[nH]c2ccc(OCc3cccs3)cc12 (stereo unspecified)
inactive: activation [1] -31.9% | Potency [2] | Potency [3] | Potency [4]

CCCN(CCC)CCc1ccc(O)c(O)c1
inactive: activation [1] -0.248% | Potency [2] | Potency [3] | Potency [4]

C[C@H](N)Cc1cccc(C(F)(F)F)c1
inactive: activation [1] -17% | Potency [2] | Potency [3] | Potency [4]

CC(=O)OCC1=C(C(=O)O)N2C(=O)[C@@H](NC(=O)CCC[C@@H](N)C(=O)O)[C@H]2SC1
inactive: activation [1] 20.4% | Potency [2] | Potency [3] | Potency [4]

CCCN1CC[C@@H]2c3cc(O)ccc3CC[C@@H]21
inactive: activation [1] -3.44% | Potency [2] | Potency [3] | Potency [4]

C[C@@H](N)Cc1cnc[nH]1
inactive: activation [1] 5.3% | Potency [2] | Potency [3] | Potency [4]

CC(=O)NBr
inactive: activation [1] -8.24% | Potency [2] | Potency [3] | Potency [4]
